Holding throughout (assay): DAPPL (digital affinity profiling via proximity ligation, sequencing); 10 mM Tris-HCl pH 7.5, 50 mM NaCl, 1 mM DTT, 4% glycerol, room temperature, 30 min; GST-TFs on glutathione beads, 16-mer random dsDNA library, 0.1% formaldehyde crosslink after washing; high values mean tight binding
Common to all, as to conditions: protein: recombinant; tags: N-terminal GST; dsDNA, one strand shown

Test [1] concerns the target T1, ERF (Homo sapiens, UniProt P50548 1-548).
T1 sequence: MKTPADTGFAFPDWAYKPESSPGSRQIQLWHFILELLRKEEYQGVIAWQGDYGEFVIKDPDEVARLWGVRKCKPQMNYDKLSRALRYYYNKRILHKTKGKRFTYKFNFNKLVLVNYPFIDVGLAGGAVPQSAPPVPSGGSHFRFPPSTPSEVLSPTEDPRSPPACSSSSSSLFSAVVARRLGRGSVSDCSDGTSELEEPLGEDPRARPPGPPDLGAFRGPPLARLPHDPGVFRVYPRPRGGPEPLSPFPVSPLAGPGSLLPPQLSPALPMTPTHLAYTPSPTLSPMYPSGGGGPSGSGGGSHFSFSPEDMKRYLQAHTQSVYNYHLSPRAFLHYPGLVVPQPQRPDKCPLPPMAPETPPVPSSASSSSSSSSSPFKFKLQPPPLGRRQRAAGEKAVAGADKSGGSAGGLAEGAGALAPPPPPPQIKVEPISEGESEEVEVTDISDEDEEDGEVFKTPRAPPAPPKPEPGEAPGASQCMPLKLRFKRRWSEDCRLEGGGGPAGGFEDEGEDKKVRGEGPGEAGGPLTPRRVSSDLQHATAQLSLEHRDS
Put shortly:
(§1)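 Each value of binding signal is a hexamer's read frequency for a factor divided by the same hexamer's frequency in the tag-only sample. Barcoded, bead-captured GST fusions of human transcription factors made in yeast were pooled with that sample and incubated with 200 nmole of a random double-stranded 16-mer DNA library in Tris/NaCl/DTT/glycerol buffer at room temperature for 30 min. Washing, 0.1% formaldehyde crosslinking, proximity ligation, PCR and Illumina NextSeq500 sequencing followed.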

Test [2] has as its target T2, ETV3L (Homo sapiens, UniProt Q6ZN32 1-361).
T2 sequence: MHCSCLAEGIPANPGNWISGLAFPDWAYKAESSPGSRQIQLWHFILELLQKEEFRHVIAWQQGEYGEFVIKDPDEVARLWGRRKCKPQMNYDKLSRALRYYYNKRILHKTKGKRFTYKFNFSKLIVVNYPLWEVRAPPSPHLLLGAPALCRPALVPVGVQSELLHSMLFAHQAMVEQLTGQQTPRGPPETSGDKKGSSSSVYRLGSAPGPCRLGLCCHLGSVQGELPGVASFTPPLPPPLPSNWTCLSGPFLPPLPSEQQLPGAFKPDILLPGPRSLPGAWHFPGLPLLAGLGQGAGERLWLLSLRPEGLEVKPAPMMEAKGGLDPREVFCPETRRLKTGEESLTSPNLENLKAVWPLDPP
Put shortly:
as §1

The target of test [3] is T3, ETS2 (Homo sapiens, UniProt P15036 1-469).
T3 sequence: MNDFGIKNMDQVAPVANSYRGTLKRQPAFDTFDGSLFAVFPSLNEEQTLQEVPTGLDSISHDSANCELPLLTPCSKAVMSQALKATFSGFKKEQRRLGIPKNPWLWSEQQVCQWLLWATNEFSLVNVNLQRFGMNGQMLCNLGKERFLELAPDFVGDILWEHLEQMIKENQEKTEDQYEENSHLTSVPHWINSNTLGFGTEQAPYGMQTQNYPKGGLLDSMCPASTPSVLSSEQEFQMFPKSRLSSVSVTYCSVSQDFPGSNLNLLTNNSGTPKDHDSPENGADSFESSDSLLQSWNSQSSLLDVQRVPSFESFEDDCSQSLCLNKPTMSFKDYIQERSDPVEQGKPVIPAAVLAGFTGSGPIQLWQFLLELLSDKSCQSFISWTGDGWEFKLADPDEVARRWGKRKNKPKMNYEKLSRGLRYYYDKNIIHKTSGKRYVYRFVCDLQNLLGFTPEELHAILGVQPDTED
Put shortly:
as §1

The target in test [4] is T4, SPDEF (Homo sapiens, UniProt O95238 1-335).
T4 sequence: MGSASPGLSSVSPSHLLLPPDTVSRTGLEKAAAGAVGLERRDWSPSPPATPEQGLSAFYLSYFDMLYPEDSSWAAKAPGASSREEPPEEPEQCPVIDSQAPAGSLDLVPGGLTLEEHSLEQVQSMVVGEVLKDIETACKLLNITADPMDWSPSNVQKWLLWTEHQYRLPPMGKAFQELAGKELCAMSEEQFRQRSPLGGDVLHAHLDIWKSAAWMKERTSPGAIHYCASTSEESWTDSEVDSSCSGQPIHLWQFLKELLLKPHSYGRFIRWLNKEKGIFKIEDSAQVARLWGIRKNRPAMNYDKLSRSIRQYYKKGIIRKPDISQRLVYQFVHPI
Put shortly: as §1

For test [5], the target named is T5, ETV7 (Homo sapiens, UniProt Q9Y603 1-341).
T5 sequence: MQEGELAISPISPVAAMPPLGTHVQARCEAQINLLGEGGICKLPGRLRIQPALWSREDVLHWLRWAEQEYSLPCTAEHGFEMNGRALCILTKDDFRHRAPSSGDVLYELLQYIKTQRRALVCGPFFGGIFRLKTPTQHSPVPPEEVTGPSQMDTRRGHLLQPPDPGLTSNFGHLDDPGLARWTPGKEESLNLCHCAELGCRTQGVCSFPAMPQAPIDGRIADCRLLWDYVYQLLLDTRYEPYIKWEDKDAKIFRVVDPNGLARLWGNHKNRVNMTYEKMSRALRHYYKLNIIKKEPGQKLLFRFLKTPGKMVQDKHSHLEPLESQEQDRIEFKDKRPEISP
Put shortly: as §1

Test [6] deals with T6, ELF5 (Homo sapiens, UniProt Q9UKW6-2 1-255).
T6 sequence: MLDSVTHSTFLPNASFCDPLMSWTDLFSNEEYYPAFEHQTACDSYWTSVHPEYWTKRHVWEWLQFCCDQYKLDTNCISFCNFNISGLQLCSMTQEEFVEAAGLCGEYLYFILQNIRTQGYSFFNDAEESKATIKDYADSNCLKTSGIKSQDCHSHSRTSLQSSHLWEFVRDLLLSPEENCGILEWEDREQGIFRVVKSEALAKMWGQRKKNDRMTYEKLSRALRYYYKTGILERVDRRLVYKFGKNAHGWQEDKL
Put shortly:
as §1

The target of test [7] is T7, ETV3 (Homo sapiens, UniProt P41162-2 1-143).
T7 sequence: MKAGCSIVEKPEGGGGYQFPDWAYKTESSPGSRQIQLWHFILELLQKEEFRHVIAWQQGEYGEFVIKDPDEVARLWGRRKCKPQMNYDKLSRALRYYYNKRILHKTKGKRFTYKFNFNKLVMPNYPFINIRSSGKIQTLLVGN
The gist of the method: as §1

Test [8] addresses ETV6 (Homo sapiens, UniProt P41212 1-452). Put shortly:
as §1

ETV6, sequence (P41212 whole entry): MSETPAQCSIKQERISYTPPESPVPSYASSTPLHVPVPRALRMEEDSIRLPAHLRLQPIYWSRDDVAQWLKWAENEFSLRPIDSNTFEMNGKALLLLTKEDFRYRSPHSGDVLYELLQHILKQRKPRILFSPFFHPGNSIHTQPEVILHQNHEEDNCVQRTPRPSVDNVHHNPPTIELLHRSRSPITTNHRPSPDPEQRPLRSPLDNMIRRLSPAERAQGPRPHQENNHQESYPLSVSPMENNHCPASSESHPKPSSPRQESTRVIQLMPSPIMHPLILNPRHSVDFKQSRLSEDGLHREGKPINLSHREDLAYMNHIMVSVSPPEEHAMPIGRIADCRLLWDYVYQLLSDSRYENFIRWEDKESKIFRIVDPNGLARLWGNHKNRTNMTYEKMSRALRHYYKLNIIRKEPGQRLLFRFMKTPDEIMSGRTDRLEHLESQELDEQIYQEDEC

With TTAGTA, the binding signal in test [1] is 1.17 fold enrichment (6-mer frequency, TF over GST control); in test [2], 1.07 fold enrichment (6-mer frequency, TF over GST control); in test [3] it was 1.09 fold enrichment (6-mer frequency, TF over GST control); in test [4], 1.12 fold enrichment (6-mer frequency, TF over GST control); in test [5], 1.14 fold enrichment (6-mer frequency, TF over GST control); in test [6] it was 1.07 fold enrichment (6-mer frequency, TF over GST control). Besides, the binding signal in test [7] is 1.27 fold enrichment (6-mer frequency, TF over GST control); in test [8], 1.12 fold enrichment (6-mer frequency, TF over GST control).

As for GTTAAG, the binding signal in test [1] is 1.03 fold enrichment (6-mer frequency, TF over GST control); in test [2] it was 1.01 fold enrichment (6-mer frequency, TF over GST control); in test [3], 1.04 fold enrichment (6-mer frequency, TF over GST control); in test [4], 1.05 fold enrichment (6-mer frequency, TF over GST control); in test [5] it was 1.02 fold enrichment (6-mer frequency, TF over GST control); in test [6] it was 1.07 fold enrichment (6-mer frequency, TF over GST control). Also, the binding signal in test [7] was 1.18 fold enrichment (6-mer frequency, TF over GST control); in test [8], 1.02 fold enrichment (6-mer frequency, TF over GST control).

Regarding GAAACA, the binding signal is 1.34 fold enrichment (6-mer frequency, TF over GST control) in test [1]; 1.4 fold enrichment (6-mer frequency, TF over GST control) in test [2]; 1.34 fold enrichment (6-mer frequency, TF over GST control) in test [3]; 1.3 fold enrichment (6-mer frequency, TF over GST control) in test [4]; 1.35 fold enrichment (6-mer frequency, TF over GST control) in test [5]; 1.39 fold enrichment (6-mer frequency, TF over GST control) in test [6]. In addition, the binding signal in test [7] is 1.37 fold enrichment (6-mer frequency, TF over GST control); in test [8] it was 1.45 fold enrichment (6-mer frequency, TF over GST control).

Consider CTTGTG, for which the binding signal in test [1] is 1.59 fold enrichment (6-mer frequency, TF over GST control); in test [2] it was 1.4 fold enrichment (6-mer frequency, TF over GST control); in test [3], 1.5 fold enrichment (6-mer frequency, TF over GST control); in test [4], 1.41 fold enrichment (6-mer frequency, TF over GST control); in test [5], 1.41 fold enrichment (6-mer frequency, TF over GST control); in test [6], 1.44 fold enrichment (6-mer frequency, TF over GST control). The binding signal is 1.51 fold enrichment (6-mer frequency, TF over GST control) in test [7] and 1.22 fold enrichment (6-mer frequency, TF over GST control) in test [8].

As to CGGATG, the binding signal in test [1] was 1.39 fold enrichment (6-mer frequency, TF over GST control); in test [2], 1.62 fold enrichment (6-mer frequency, TF over GST control); in test [3], 1.83 fold enrichment (6-mer frequency, TF over GST control); in test [4], 3.14 fold enrichment (6-mer frequency, TF over GST control); in test [5], 1.41 fold enrichment (6-mer frequency, TF over GST control); in test [6], 1.75 fold enrichment (6-mer frequency, TF over GST control). The binding signal in test [7] is 1.75 fold enrichment (6-mer frequency, TF over GST control); in test [8] it was 1.5 fold enrichment (6-mer frequency, TF over GST control).

GCGCTC: the binding signal in test [1] was 1.2 fold enrichment (6-mer frequency, TF over GST control); in test [2], 1.19 fold enrichment (6-mer frequency, TF over GST control); in test [3], 1.2 fold enrichment (6-mer frequency, TF over GST control); in test [4], 1.07 fold enrichment (6-mer frequency, TF over GST control); in test [5], 1.04 fold enrichment (6-mer frequency, TF over GST control); in test [6], 1.05 fold enrichment (6-mer frequency, TF over GST control). Further, the binding signal in test [7] is 1.08 fold enrichment (6-mer frequency, TF over GST control); in test [8] it was 1.02 fold enrichment (6-mer frequency, TF over GST control).

CGACGA: the binding signal in test [1] was 1.12 fold enrichment (6-mer frequency, TF over GST control); in test [2], 1.13 fold enrichment (6-mer frequency, TF over GST control); in test [3], 1.13 fold enrichment (6-mer frequency, TF over GST control); in test [4], 1.13 fold enrichment (6-mer frequency, TF over GST control); in test [5], 1.11 fold enrichment (6-mer frequency, TF over GST control); in test [6], 1.09 fold enrichment (6-mer frequency, TF over GST control). Also, the binding signal is 1.12 fold enrichment (6-mer frequency, TF over GST control) in test [7] and 1.17 fold enrichment (6-mer frequency, TF over GST control) in test [8].

On to ACCTCC, for which the binding signal in test [1] was 1.35 fold enrichment (6-mer frequency, TF over GST control); in test [2], 1.49 fold enrichment (6-mer frequency, TF over GST control); in test [3], 1.41 fold enrichment (6-mer frequency, TF over GST control); in test [4] it was 1.5 fold enrichment (6-mer frequency, TF over GST control); in test [5] it was 1.4 fold enrichment (6-mer frequency, TF over GST control); in test [6], 1.49 fold enrichment (6-mer frequency, TF over GST control). The binding signal in test [7] was 1.33 fold enrichment (6-mer frequency, TF over GST control); in test [8], 1.4 fold enrichment (6-mer frequency, TF over GST control).

For TCCGCG, the binding signal is 1.22 fold enrichment (6-mer frequency, TF over GST control) in test [1]; 1.29 fold enrichment (6-mer frequency, TF over GST control) in test [2]; 1.36 fold enrichment (6-mer frequency, TF over GST control) in test [3]; 1.4 fold enrichment (6-mer frequency, TF over GST control) in test [4]; 1.31 fold enrichment (6-mer frequency, TF over GST control) in test [5]; 1.55 fold enrichment (6-mer frequency, TF over GST control) in test [6]. In addition, the binding signal in test [7] is 1.37 fold enrichment (6-mer frequency, TF over GST control); in test [8] it was 1.25 fold enrichment (6-mer frequency, TF over GST control).

The values above are taken from paper PMC7862700, “An all-to-all approach to the identification of sequence-specific readers for epigenetic DNA modifications on cytosine”.
